Bioassay records: PubChem BioAssay, several laboratories
MLLE-PAM2 inh – blocks PAM2 peptide binding to the PABP1 MLLE domain | AID 588489 | P11940 | inhibition, % at 20 µM | GST-MLLE / FITC-PAM2 fluorescence polarization | hit rate 0.36% among 360,000; in the data active means inhibition above about 35%, passing the limit was not always enough;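 further: plate controls were DMSO wells with GST-MLLE for no effect and wells lacking GST-MLLE protein for full effect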
PERK inh – inhibitors of human PERK kinase. Q9NZJ5. CHO PERK-DD fusion, SEAP luminescence translation reporter. inhibition, % at 5.6 µM. hit rate 0.17% among 220,000;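 active means inhibition above the mean inhibition of all tested compounds plus 3 SD, set separately per screening campaign, cut at about 2.9% in these data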;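 further: PERK kinase domain activated by AP20187 dimerizer at 100 nM; 0% = DMSO with dimerizer and 100% = rapamycin at 8.4 µM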
PABP FP inh – PABP-poly(A) binding inhibition; P11940; PABP-poly(A) RNA binding, fluorescence polarization; inhibition, % at 35 µM; hit rate 1% among 290,000; AID 2014;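 further: calls also rest on retests at 20 µM and on dose response follow-up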
GRK2 aptamer HTS – inhibitors of human GRK2 displacing RNA aptamer. P25098. bead flow cytometry, FAM-aptamer displacement from GRK2. inhibition of aptamer binding, % at 10 µM. hit rate 0.59% among 330,000. AID 488847;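 active means inhibition of aptamer binding above 40%, roughly 3 SD of noise, on plates passing a quality check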;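 further: median bead fluorescence of bound FAM aptamer so fluorescent compounds give negative values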
Target sequence (P25098 whole entry, looked up): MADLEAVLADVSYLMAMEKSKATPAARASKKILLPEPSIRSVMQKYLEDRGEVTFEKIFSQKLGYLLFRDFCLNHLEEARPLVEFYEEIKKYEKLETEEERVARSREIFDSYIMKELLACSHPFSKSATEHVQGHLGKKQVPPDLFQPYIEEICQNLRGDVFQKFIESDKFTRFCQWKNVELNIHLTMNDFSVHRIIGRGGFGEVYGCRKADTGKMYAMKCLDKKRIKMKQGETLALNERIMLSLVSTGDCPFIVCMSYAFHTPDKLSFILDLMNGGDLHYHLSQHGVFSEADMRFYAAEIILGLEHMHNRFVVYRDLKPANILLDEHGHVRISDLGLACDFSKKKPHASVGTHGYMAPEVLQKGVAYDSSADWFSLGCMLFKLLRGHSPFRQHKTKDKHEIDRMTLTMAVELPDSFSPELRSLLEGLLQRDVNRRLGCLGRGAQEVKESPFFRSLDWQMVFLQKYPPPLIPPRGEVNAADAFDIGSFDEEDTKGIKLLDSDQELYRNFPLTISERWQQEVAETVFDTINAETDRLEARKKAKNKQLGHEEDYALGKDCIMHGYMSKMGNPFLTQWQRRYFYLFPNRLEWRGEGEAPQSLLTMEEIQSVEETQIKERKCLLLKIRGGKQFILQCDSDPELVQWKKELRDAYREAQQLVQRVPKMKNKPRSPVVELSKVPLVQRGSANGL
eIF4H FP inh – inhibitors of RNA binding by human eIF4H; Q15056; eIF4H fluorescence polarization binding assay; inhibition, % at 35 µM; hit rate 0.94% among 290,000;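 further: calls also rest on retests at 20 µM and on dose response follow-up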
GRK2 CP1 – human GRK2 inhibition confirmation, cherry pick 1. shares compounds with GRK2 aptamer HTS. bead-bound GRK2, FAM-aptamer displacement, flow cytometry. aptamer displacement, % at 10 µM. hit rate 4% among 2,000;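 active means aptamer displacement above 40%, near three times the noise of non-fluorescent compounds, on plates passing quality checks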;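 further: negative values mostly reflect intrinsic compound fluorescence rather than true enhancement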
Aptamer quench SP – quenches fluorescent RNA aptamer, GRK2 hit artifact; fluorescence response (% of DMSO), % at 10 µM; 2,000 tested, under 10 active; Carboxyfluorescein RNA aptamer on beads, flow cytometry quenching; hits give low values; AID 504580; shares compounds with GRK2 aptamer HTS;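 active means compounds that quench the bead-bound fluorescent RNA probe, cutting fluorescence to under half of the solvent control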;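 further: counterscreen run without GRK2 so only probe quenching by compound is measured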
GRK2 CP2 – human GRK2 inhibition confirmation, cherry pick 2; shares compounds with GRK2 aptamer HTS; bead-bound GRK2, FAM-aptamer displacement, flow cytometry; inhibition of aptamer binding, % at 10 µM; 360 tested, under 10 active; AID 504782;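 active means inhibition of aptamer binding above 40%, about triple the noise seen with nonglowing compounds, on plates passing quality control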;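 further: negative values mostly come from compounds that fluoresce themselves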
FAM quench CP2 – aptamer fluorescence quenching in GRK2 counter-screen. 360 tested, under 10 active. fluorescence response vs DMSO, % at 10 µM. shares compounds with GRK2 aptamer HTS. carboxyfluorescein RNA aptamer beads, flow cytometry quenching; hits give low values;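 active means response vs DMSO under 50%, meaning signal dropped by over half, treated as fluorescence quencher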;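 further: labelled aptamer on streptavidin beads without GRK2 as a quench counter-screen; 100% = bead fluorescence of DMSO wells and lower means quenching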
The depositor's hits bear a star; x = not tested or not shown. In the library only some 1.9% were active in any assay of this set; here they are far more common. Unless noted, how the calls were made is not given here.

SMILES	MLLE-PAM2 inh	PERK inh	PABP FP inh	GRK2 aptamer HTS	eIF4H FP inh	GRK2 CP1	Aptamer quench SP	others
Cn1c(=O)c2[nH]c(N=NN3CCCCC3)nc2n(C)c1=O	-4.5	x	x	x	x	x	x
CCOc1ccc(C2=NNC(c3cccnc3)=Nc3ccc(OC)cc32)cc1	-1.1	-0.3	7.3	100.0*	-8.7	3.5	101.1
CCOC(=O)c1ccccc1NC(=O)COC(=O)c1ccccc1C(=O)N(C)c1ccccc1	-16.4	x	x	44.0*	x	-1.6	97.9
Fc1ccc2cnc(-c3ccccc3)c(-c3ccc(C(F)(F)F)cc3)c2c1	-48.6	x	x	0.0	x	x	x
CCCCOc1nc2ccccc2nc1NS(=O)(=O)c1ccc(F)cc1	-2.1	x	2.3	0.0	28.3	x	x
CC1CCCCN1CCCNc1ccc(C(CC(N)=O)NC(=O)Cc2cccc3ccccc23)cc1[N+](=O)[O-] (stereo not drawn)	0.2	x	8.1	2.0	-4.8	x	x
N#Cc1ccc(C(=O)N/N=C/c2cn(CC(=O)O)c3ccccc23)c(F)c1	-126.6	0.1	2.3	0.0	1.0	x	x
COc1cccc(C2c3[nH]c4ccccc4c3C[C@H]3C(=O)N(C4CCN(Cc5ccccc5)CC4)CC(=O)N23)c1 (stereo partly drawn)	1.7	x	-0.7	0.0	3.3	-12.4	103.8
COc1ccc(C(=O)N/C(=C\c2cn(C)c3ccccc23)C(=O)N2CCOCC2)cc1OC	-11.4	x	3.3	57.0*	-5.3	-2.6	102.5
CCc1ccc(NC(=S)NC(=O)CC(C)C)cc1	11.1	0.5	2.9	69.0*	3.4	0.4	101.8
Nc1ccc(O)c2c1C(=O)c1ccccc1C2=O	86.7*	1.5	3.9	41.0*	123.4	0.8	93.5
CCc1ccccc1OCC(=O)NNCC(=O)Nc1cccc(C#N)c1	-17.2	x	x	3.0	x	x	x
CCOc1cc(C)c(S(=O)(=O)Nc2ccc(Cl)cn2)cc1C	-3.7	1.9	-0.4	46.0*	1.3	x	x	GRK2 CP2=-0.7;FAM quench CP2=101.0
Cc1ccccc1Cn1ccc(NC(=O)c2cnn3c(C(F)(F)F)cc(-c4ccco4)nc23)n1	7.5	-0.6	-6.4	31.0	-7.4	1.7	90.4
CCc1cccc(OCCOC(=O)CNS(=O)(=O)c2ccc(NC(C)=O)cc2)c1	-28.0	x	x	x	x	x	x
Cc1cc(C(=O)O)ccc1-c1ccc(/C=C2\NC(=O)N(Cc3ccccc3Cl)C2=O)o1	14.4	0.6	-6.7	31.0	86.2	x	x
COc1ccccc1NC(=O)c1ccccc1Oc1ccccc1	-6.6	x	-2.6	41.0*	-7.4	-0.3	92.3
Cc1ccccc1Nc1nc(NCc2ccco2)c2ccccc2n1	9.9	0.9	-7.3	0.0	3.6	x	x
O=C(NC1CC1)c1cc(=S)[nH]c2ccccc12	27.2	x	x	29.0	x	1.4	99.3
Cc1ccc(N2C(=O)/C(=C/c3ccco3)SC2=S)cc1	11.9	-0.1	3.5	7.0	83.7	x	x
Nc1ccc2nc(-c3cccc(-c4nc5ccc(N)cc5[nH]4)c3)[nH]c2c1	8.7	x	3.0	99.0*	6.0	-53.1	89.6
O=C(CCn1c(=O)[nH]c2ccsc2c1=O)NCc1ccc(F)cc1	-6.6	0.6	1.7	0.0	-20.4	x	x
Cc1cc(C)c(NC(=O)CN2C(=O)NC3(CCCCC3)C2=O)c(Cl)c1	-21.9	0.7	0.9	83.0*	-5.1	2.9	96.2
Cc1ccc2c(c1)N(C(=O)CCC(=O)N1CCC(C(N)=O)CC1)CC(C)O2 (stereo not drawn)	-6.6	x	-6.1	0.0	-8.2	x	x
COc1ccccc1NC(=O)CCC(=O)OCc1ccc(Cl)cc1	10.3	0.1	-9.5	97.0*	3.0	2.0	111.5
NC(=O)c1ccc(NC(=O)COC(=O)/C=C/c2ccc(Br)o2)cc1	-1.0	x	x	44.0*	x	19.5	91.4
CCCNC(=O)C(Cc1ccccc1F)NC(=O)c1ccccn1 (stereo not drawn)	8.6	x	x	86.0*	x	1.4	96.4	GRK2 CP2=2.5;FAM quench CP2=100.0
CCCC(=O)Nc1nc(-c2ccc(Cl)s2)cs1	5.4	0.8	-9.1	0.0	-2.6	x	x
Cc1ccc(-c2n[nH]c(=S)n2/N=C/C=C/c2ccccc2[N+](=O)[O-])cc1	-31.3	0.0	-8.8	0.0	9.2	x	x
